In PubChem BioAssay (NCATS):
Results filed as inconclusive are left out. Calls of active or inactive are those of the source. Calls follow the shape of the dose curve; as a rule, active = well fitted cell-killing curve with a large enough effect; inconclusive = small, poorly fitted or top-dose-only effect, or effect the other way; inactive = no such curve, though single readings can be large or run the other way.

Columns and labels:
[1] = Quantitative High-Throughput drug screen in 47 multiple myeloma cell lines against the NCATS MIPE library collection: PCM6_Riken cell viability assay (AID 1919870); conditions: CellTiter-Glo ATP, 48 h; series mostly up to 45.8 µM; also: nearly all actives have a fitted effect of over 30% in size
How it was run: (§1)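 Inhibition of viability over 48 h was scored by ATP content (CellTiter-Glo) in 500-cell wells. Zero and full viability were defined by media-only and DMSO-only wells.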

[2] = Quantitative High-Throughput drug screen in 47 multiple myeloma cell lines against the NCATS MIPE library collection: RPMI8226_ATCC cell viability assay (AID 1919871); conditions: RPMI8226 myeloma viability, CellTiter-Glo ATP luminescence, 48 h; series mostly up to 45.8 µM; also: nearly all actives have a fitted effect of over 30% in size
How it was run: as §1

[3] = Quantitative High-Throughput drug screen in 47 multiple myeloma cell lines against the NCATS MIPE library collection: KMS28BM_JCRB cell viability assay (AID 1919874); conditions: CellTiter-Glo ATP, 48 h; series mostly up to 45.8 µM; also: nearly all actives have a fitted effect of over 35% in size
How it was run: as §1

[4] = Quantitative High-Throughput drug screen in 47 multiple myeloma cell lines against the NCATS MIPE library collection: KMS11_JCRBsus cell viability assay (AID 1919873); conditions: KMS11 myeloma viability, CellTiter-Glo ATP luminescence, 48 h; series mostly up to 45.8 µM; also: nearly all actives have a fitted effect of over 50% in size
How it was run: as §1

[5] = Quantitative High-Throughput drug screen in 47 multiple myeloma cell lines against the NCATS MIPE library collection: OPM2_DSMZ cell viability assay (AID 1919872); conditions: OPM2 myeloma viability, CellTiter-Glo ATP luminescence, 48 h; series mostly up to 45.8 µM; also: nearly all actives have a fitted effect of over 30% in size
How it was run: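 Approved and investigational drugs from MIPE 4.0 were added by pin tool to 500 cells per well. After 48 hours at 37C, ATP-based CellTiter-Glo luminescence indicated remaining viability.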

Measured: Potency
Potency is read from the fitted curve at half-maximal effect.

CN(N=O)C(=O)N[C@H]1C(O)OC(CO)[C@@H](O)[C@H]1O (stereo partly drawn)
inactive: [1] | [2] | [3]

CC(=O)NC(CS)C(=O)O (stereo not drawn)
inactive: [1] | [2] | [3]

Cc1cc(C(=O)NOCCO)c(Nc2ccc(I)cc2F)n(C)c1=O
not listed: [5]
inactive: all other assays above

N#Cc1ccc(COC[C@H]2O[C@@H](n3c(NCc4ccc(Cl)c(Cl)c4)nc4c(N)ncnc43)[C@@H](O)[C@@H]2O)cc1
active: [1] 5.26 µM | [2] 5.26 µM | [4] 5.26 µM | [3] 5.9 µM

CN(C)CC[C@H](c1ccc(Cl)cc1)c1ccccn1
inactive: [1] | [5]

CCCCCCCCCCCCc1ccc(S(=O)(=O)Nc2nncs2)cc1
not listed: [2]
inactive: all other assays above

O=C(O)[C@H](CC(=O)N1C[C@@H]2CCCC[C@H]2C1)Cc1ccccc1
not listed: [2]
inactive: all other assays above

C=CC(=O)Nc1cc(NC(=O)c2ccc(C)c(NC(=O)c3ccno3)c2)cc(C(F)(F)F)c1
active: [1] 16.6 µM | [2] 23.5 µM | [4] 11.8 µM | [3] 20.9 µM

CCOC(=O)C1=C(C)NC(=S)NC1c1cccc(O)c1 (stereo not drawn)
active: [1] 0.0372 µM | [5] 0.105 µM | [4] 0.0166 µM

Cc1cc(Nc2ncc3c(n2)N(C)C(=O)N(c2cc(NC(=O)c4cccc(C(F)(F)F)c4)ccc2C)C3)n(C)n1
active: [1] 1.87 µM | [5] 0.743 µM | [4] 0.235 µM | [3] 3.32 µM

C[C@@H]1C(=O)O[C@H]2CC34[C@H]5C[C@@H](C(C)(C)C)C36[C@H](OC(=O)[C@@H]6O)O[C@@]4(C(=O)O5)[C@]21O (stereo partly drawn)
not listed: [1]
inactive: all other assays above

CC(N[C@H]1CCCC[C@H]1NC(=O)c1ccc(Cl)cc1)c1cccc2ccccc12 (stereo partly drawn)
active: [3] 18.7 µM
inactive: [2] | [5]

CC(C=CC(=O)NO)=C[C@@H](C)C(=O)c1ccc(N(C)C)cc1
active: [2] 0.332 µM | [5] 0.833 µM | [4] 0.235 µM | [3] 0.187 µM

c1cc(CN2CCCNCCNCCCNCC2)ccc1CN1CCCNCCNCCCNCC1
not listed: [1]
inactive: all other assays above

CC(=O)N[C@@H]1[C@H](O[C@@H]2c3ccc(c(Cl)c3)Oc3cc4cc(c3O[C@H]3O[C@H](CO)[C@@H](O)[C@H](O)[C@H]3NC(=O)CCCCCCCC(C)C)Oc3ccc(cc3Cl)C[C@H]3NC(=O)[C@H](N)c5ccc(O)c(c5)Oc5cc(O)cc(c5)[C@H](NC3=O)C(=O)N[C@H]4C(=O)N[C@H]3C(=O)N[C@@H]2C(=O)N[C@@H](C(=O)O)c2cc(O)cc(O[C@H]4O[C@H](CO)[C@@H](O)[C@H](O)[C@H]4O)c2-c2cc3ccc2O)O[C@H](CO)[C@@H](O)[C@@H]1O
not listed: [1]
inactive: all other assays above

NC(=O)c1cccc(-c2cccc(OC(=O)NC3CCCCC3)c2)c1
not listed: [1]
inactive: all other assays above

CCCCOc1ccc(C(=O)Nc2ccc(F)cc2F)cc1
not listed: [1]
inactive: all other assays above

O=C(Nc1cccc(Nc2ncc(Br)c(NCCc3cnc[nH]3)n2)c1)N1CCCC1
active: [2] 18.7 µM | [5] 4.18 µM | [4] 8.33 µM | [3] 18.7 µM

C[C@H]1O[C@H](O[C@H]2[C@H](O)[C@@H](O)[C@@H](O[C@H]3[C@H](O)[C@@H](O)C(O)O[C@H]3CO)O[C@H]2CO)[C@H](O)[C@@H](O)[C@H]1N[C@H]1C=C(CO)[C@@H](O)[C@H](O)[C@@H]1O (stereo partly drawn)
not listed: [1]
inactive: all other assays above

C[C@](Cc1c[nH]c2ccccc12)(NC(=O)OC1C2CC3CC(C2)CC1C3)C(=O)NC[C@H](NC(=O)CCC(=O)O)c1ccccc1 (stereo partly drawn)
not listed: [1]
inactive: all other assays above

Oc1cc2c(cc1O)C1c3ccc(O)c(O)c3OCC1(O)C2 (stereo not drawn)
not listed: [1]
inactive: all other assays above

NC(=O)Nc1sc(-c2ccc(F)cc2)cc1C(N)=O
active: [2] 5.9 µM | [5] 18.7 µM | [4] 4.69 µM | [3] 4.69 µM

C[C@@H](NCc1cc2ccccc2[nH]1)c1cccc2ccccc12
not listed: [1]
inactive: all other assays above

C=C1C[C@@]2(O)O[C@@]3(C[C@H]2C(C)C)[C@H](C)CC[C@H]13
not listed: [1]
inactive: all other assays above

NC(=O)c1ncn([C@@H]2O[C@H](CO)[C@@H](O)[C@@H]2O)c1O
not listed: [1]
inactive: all other assays above

Cn1cc(C[C@@H](N)C(=O)O)c2ccccc21
not listed: [1]
inactive: all other assays above
